Data: PubChem BioAssay (NCI)
About 83,000 compounds went through this panel and 20% of them were active in at least one assay; those are over-represented in the sample as a whole.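 Results are percent growth after 48 hours of single-concentration exposure. 100 means growth as in untreated cells, lower positive values show inhibition; negative values down to -100 show cell death.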 Unmarked numbers belong to inactive results. The source made the active and inactive calls. The calls were made as follows: active = growth percent below 10; inactive = the rest.

Key:
Assay in all cases: NCI-60 one-dose screen, 48 h (100 = growth as untreated, 0 = no growth, -100 = all killed)
Conditions in all cases: 10 µM unless noted
[1] = test system: T-47D breast
[2] = test system: MDA-MB-435 melanoma
[3] = test system: SW-620 colon
[4] = test system: HCT-116 colon
[5] = test system: HCC-2998 colon
[6] = test system: MCF7 breast
[7] = test system: KM12 colon
[8] = test system: BT-549 breast

| SMILES | growth [1] | growth [2] | growth [3] [%] | growth [4] | growth [5] | growth [6] | growth [7] | growth [8] [%] |
| --- | --- | --- | --- | --- | --- | --- | --- | --- |
| O=c1nc(Nc2cccc(Cl)c2)oc2cc(Cl)oc(=O)c12 | 61.6% | 85.8% | 74.1 | 55.1% | 96.2% |  |  |  |
| O=C(O)CCCCCNC(=O)OCc1ccccc1 | 97.6% | 99.8% |  | 92.9% | 105% | 93.6% | 101% |  |
| CC(=O)OCC1OC(n2cnc3c(=S)nc(N)[nH]c32)C(OC(C)=O)C1OC(C)=O (stereo unspecified) | 54.4% | 99.3% | 82.9 | 43.3% |  | 60.7% | 86.3% |  |
| Oc1ccc(N=Cc2ccc(OCc3ccccc3)cc2)cc1 | 103% | 88.4% |  | 106% | 112% | 99.1% | 92.8% |  |
| c1ccc2[nH]c(Cc3nc4ccccc4[nH]3)nc2c1 | 89.3% | 101% | 105 | 89.8% | 108% | 84.9% | 97.6% |  |
| CN(C)c1ccc(/C=C/C(=O)c2ccc(NC(N)=O)cc2)cc1 | 82% | 93.8% |  | 75.4% | 105% | 58.4% | 98.5% |  |
| C=CCC(OC(C)=O)c1ccc(C(C)C)cc1 (stereo unspecified) | 115% | 124% |  | 110% | 103% | 113% |  |  |
| c1cc(CNCCNCc2ccncc2)ccn1 | 91.4% | 112% | 105 | 95.2% | 102% | 100% | 108% |  |
| CC(=O)NC(O)C(Cl)Cl (stereo unspecified) |  | 103% | 114 | 114% | 98.4% | 93.7% | 103% | 85.9 |
| C/C(=N\Nc1ccc([N+](=O)[O-])cc1[N+](=O)[O-])c1ccc(Br)cc1 |  | 98.4% | 101 | 102% | 99.4% | 97.2% | 93.3% |  |
| CCN(C(=O)Nc1ccccc1Cl)c1ccccc1 |  | 98.3% | 108 | 112% | 111% | 100% | 105% | 106 |
| CC(C)C1CCC(C)C(O)C1 (stereo unspecified) |  | 93.5% | 98 | 111% | 109% | 100% | 97.3% |  |
| C1C[S+]2CC[S+]1CC2 |  | 109% | 101 | 104% | 105% | 103% | 106% | 97 |
| CCN(C(C)=O)c1ccc([N+](=O)[O-])cc1 |  | 116% | 98.2 | 109% | 97.8% | 98.1% | 103% | 117 |
| Cc1[nH]nc(C(N)=O)c1[N+](=O)[O-] |  | 105% | 91 | 99.9% | 106% | 97.4% | 103% |  |
| C=CCS(C)(=O)=O |  | 96.7% | 95.4 | 94% | 108% | 96.3% | 88.3% |  |
| Ic1cccs1 |  | 107% | 104 | 103% | 108% | 97.9% | 103% | 107 |
| Cc1ccc(C2CCCCC2)cc1Br |  | 100% | 99.1 | 105% | 105% | 96.9% | 94.3% |  |
| OCCc1ccc(Cl)cc1 |  | 92.3% | 105 | 101% | 110% | 93.7% | 88.9% |  |
| O=C(CC(CC(=O)c1ccccc1)c1ccccn1)c1ccccc1 | 97.2% |  | 101 | 94% | 97% | 107% | 102% |  |
| C/C(=N\O)c1ccccn1 |  | 94.3% | 94 | 111% | 109% | 99.9% | 93.8% |  |
| CC(=O)Oc1c(Cl)cccc1-c1ccccc1 |  | 104% | 96.4 | 101% | 102% | 101% | 104% |  |

| SMILES | growth [1] | growth [2] | growth [3] [%] | growth [4] | growth [5] | growth [6] | growth [7] | growth [8] [%] |
| --- | --- | --- | --- | --- | --- | --- | --- | --- |
| NC(=O)NCCO |  | 101% | 103 | 109% | 102% | 98.3% | 101% | 101 |
| NNc1ncnc2c1ncn2C1OC(CO)C(O)C1O (stereo unspecified) |  | 56.4% | 21.4 | 4.61% (active) | 48.9% | 6.39% (active) | 28.5% | 42.3 |
| O=C(O)c1ccc([N+](=O)[O-])cc1S(=O)(=O)O |  | 108% | 105 | 95.6% | 97.8% | 104% | 104% | 108 |
| COc1cccc(C(=O)O)c1OC |  | 90.9% | 100 | 103% | 98.6% | 87.2% | 101% |  |
| CC(C)C(=O)OCCOc1ccc(C(C)(C)C)cc1 |  | 87.5% | 92.2 | 105% | 111% | 95.4% | 93.3% |  |
| O=C(Oc1ccccc1Cl)c1ccc(Cl)cc1Cl |  | 95.4% | 98.9 | 95.2% | 102% | 84.6% | 87.4% |  |
| CC(C)(N)CO[C@H]1C[C@H]2CC[C@@]1(C)C2(C)C |  | 94.7% | 88.1 | 89.9% | 102% | 92.5% | 94.1% | 93.5 |
| CCOC(C=O)OCC |  | 102% |  | 105% | 99.1% | 95.4% | 104% | 103 |
| O=S1(=O)c2ccccc2Oc2ccccc21 |  | 101% |  | 102% | 106% | 87.8% | 109% | 113 |
| NNc1ncccn1 |  | 91% | 94.7 | 98.1% | 102% | 101% | 101% |  |
| CC(C)C(C)(C)C(=O)C(C)(C)C(C)(C)C |  | 108% | 106 | 97.7% | 104% | 97% | 107% | 82 |
| COC1OC(C(O)C(O)CO)C(O)C(O)C1O (stereo unspecified) |  | 105% | 105 | 90.5% | 107% | 97.1% | 106% | 91 |
| CC(CC(CCC(=O)O)(c1ccccc1)c1ccccc1)N(C)C (stereo unspecified) |  | 105% | 109 | 97.2% | 106% | 91.2% | 109% | 68.1 |
| C/C(=N\N=C(/C)c1cccc([N+](=O)[O-])c1)c1cccc([N+](=O)[O-])c1 |  | 98.9% | 101 | 89.8% | 98% |  | 97.9% | 46.6 |
| CCC(C)c1c(N)n(S(=O)(=O)c2ccc(C)cc2)oc1=O (stereo unspecified) |  | 107% | 105 | 102% |  |  | 104% | 110 |
| CSc1nc2[nH]ncc2c(=O)[nH]1 |  | 103% | 95.4 | 98.1% | 108% | 98.1% | 99.9% | 88.9 |
| COC(=O)c1cccc([N+](=O)[O-])c1 |  | 117% | 105 | 110% | 99.7% | 104% | 103% | 131 |
| C=C(C)COc1ccc(C(C)(C)C)cc1 |  | 93.4% | 101 | 96% | 111% | 98.5% | 103% |  |
| CCCCCC(=O)OCCC1CCCCC1 |  | 100% | 98.4 | 89.8% | 99.1% | 107% | 101% | 98.7 |
| N#Cc1ccc(OC(=O)Nc2cc(Cl)cc(Cl)c2)cc1 | -12.2% [100 µM] (active) | -9.08% [100 µM] (active) |  | -62.7% [100 µM] (active) | -8.43% [100 µM] (active) | -25.7% [100 µM] (active) | -15% [100 µM] (active) |  |
| COC(=O)Cc1cc(COC(C)=O)ccc1C | 110% | 116% |  | 104% | 106% |  | 114% |  |
